Measured potencies and affinities stand elsewhere. Active and inactive are the calls of the source.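 Rule for the calls: active = compounds lowering cell ATP signal whose fitted half-maximal concentration is at most twice the top tested dose; inconclusive = flat curve with 30 to 70% signal loss, or poor fit; inactive = the rest.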
Experiment: HEK293T cell cytotoxicity, dose response, cytotoxicity control, CellTiter-Glo luminescence, dry powder, set 6 (AID 651949)

SMILES | outcome
c1ccc(CSc2nnc(-c3ccccc3)o2)cc1 | inactive
Clc1ccc(-c2nnc(SCc3ccccc3)o2)cc1 | inactive
